# In the supplement of paper PMC10849652:
# Of roughly 7,900 targets only a part is listed; those with a hit were picked by preference. About 0.6% of all pairs of compound and target were hits. Unmarked numbers belong to inactive results.
# Compound: NC(=O)Nc1cc(-c2cccc(F)c2)sc1C(=O)N[C@H]1CCCNC1
# Experiment: log2 fold change, soluble protein after heating vs DMSO (PISA); higher = thermal stabilisation; K562 cells, 10 uM, 30 min; active = over 0.2 and 3.5 SD of the protein, either way, in both replicates (recomputed)
# In short: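 Soluble protein was defined as the supernatant after 21,000xg for 90 min. It came from K562 cells at 2×10^6 cells/mL given 10 μM compound for 30 min, heated in aliquots for 3 min across 48°C-58°C, pooled, and extracted in PBS with 0.5% NP-40 at 4°C, and was quantified by TMTpro 16plex LC-MS/MS with equalised channel sums. Thermal stability against control samples, from duplicates, is reported as log2 fold change.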
# Chain of UniProt Q53S58 (Q53S58 whole entry, looked up): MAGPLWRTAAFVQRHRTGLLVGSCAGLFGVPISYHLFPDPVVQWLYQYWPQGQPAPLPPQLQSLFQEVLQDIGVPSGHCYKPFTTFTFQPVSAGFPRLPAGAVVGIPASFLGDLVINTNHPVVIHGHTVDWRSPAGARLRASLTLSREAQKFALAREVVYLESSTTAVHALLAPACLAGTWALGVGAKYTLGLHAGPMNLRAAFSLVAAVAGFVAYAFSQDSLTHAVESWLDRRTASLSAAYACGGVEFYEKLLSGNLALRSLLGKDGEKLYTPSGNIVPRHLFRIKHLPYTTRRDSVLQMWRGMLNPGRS
# Chain of UniProt Q5VIR6 (Q5VIR6 whole entry, looked up): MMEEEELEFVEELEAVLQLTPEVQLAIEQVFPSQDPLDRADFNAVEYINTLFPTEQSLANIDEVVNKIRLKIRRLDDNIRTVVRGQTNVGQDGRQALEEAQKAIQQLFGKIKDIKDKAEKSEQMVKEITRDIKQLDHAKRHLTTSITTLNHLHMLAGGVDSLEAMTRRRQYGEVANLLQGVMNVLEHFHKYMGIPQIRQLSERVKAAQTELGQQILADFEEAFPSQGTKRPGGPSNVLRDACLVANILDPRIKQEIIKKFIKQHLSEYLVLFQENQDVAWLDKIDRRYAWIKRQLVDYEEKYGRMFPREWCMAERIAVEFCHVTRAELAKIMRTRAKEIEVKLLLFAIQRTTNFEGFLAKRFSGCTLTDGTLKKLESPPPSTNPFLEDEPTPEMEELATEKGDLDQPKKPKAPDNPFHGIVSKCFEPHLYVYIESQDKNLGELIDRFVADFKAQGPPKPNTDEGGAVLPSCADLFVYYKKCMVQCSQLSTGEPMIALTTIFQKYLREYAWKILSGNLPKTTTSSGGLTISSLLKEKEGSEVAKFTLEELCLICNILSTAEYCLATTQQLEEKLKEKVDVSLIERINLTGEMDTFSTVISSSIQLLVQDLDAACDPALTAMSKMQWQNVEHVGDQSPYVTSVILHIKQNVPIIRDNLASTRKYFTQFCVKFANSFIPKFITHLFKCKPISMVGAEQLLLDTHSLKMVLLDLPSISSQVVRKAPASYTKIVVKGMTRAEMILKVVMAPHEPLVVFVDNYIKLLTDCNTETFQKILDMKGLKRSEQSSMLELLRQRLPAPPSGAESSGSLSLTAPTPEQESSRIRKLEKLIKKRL
# Chain of UniProt Q16763 (Q16763 whole entry, looked up): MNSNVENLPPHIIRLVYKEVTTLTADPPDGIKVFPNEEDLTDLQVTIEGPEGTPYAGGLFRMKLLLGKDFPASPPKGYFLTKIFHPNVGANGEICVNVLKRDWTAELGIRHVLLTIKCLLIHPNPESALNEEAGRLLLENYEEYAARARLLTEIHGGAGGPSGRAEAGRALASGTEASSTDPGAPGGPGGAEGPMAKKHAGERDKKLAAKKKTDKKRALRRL
# Chain of UniProt Q99986 (Q99986 whole entry, looked up): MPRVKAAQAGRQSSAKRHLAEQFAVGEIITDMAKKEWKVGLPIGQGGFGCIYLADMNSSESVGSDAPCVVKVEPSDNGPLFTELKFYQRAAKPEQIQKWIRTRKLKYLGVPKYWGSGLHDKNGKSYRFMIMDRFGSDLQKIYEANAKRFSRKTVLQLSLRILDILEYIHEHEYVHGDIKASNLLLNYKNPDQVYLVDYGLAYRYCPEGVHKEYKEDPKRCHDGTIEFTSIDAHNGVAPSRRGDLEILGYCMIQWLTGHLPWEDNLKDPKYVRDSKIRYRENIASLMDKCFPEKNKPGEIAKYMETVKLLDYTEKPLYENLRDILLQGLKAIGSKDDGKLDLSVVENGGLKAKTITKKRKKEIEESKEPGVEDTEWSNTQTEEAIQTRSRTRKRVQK
# Chain of UniProt Q8TBZ6 (Q8TBZ6 whole entry, looked up): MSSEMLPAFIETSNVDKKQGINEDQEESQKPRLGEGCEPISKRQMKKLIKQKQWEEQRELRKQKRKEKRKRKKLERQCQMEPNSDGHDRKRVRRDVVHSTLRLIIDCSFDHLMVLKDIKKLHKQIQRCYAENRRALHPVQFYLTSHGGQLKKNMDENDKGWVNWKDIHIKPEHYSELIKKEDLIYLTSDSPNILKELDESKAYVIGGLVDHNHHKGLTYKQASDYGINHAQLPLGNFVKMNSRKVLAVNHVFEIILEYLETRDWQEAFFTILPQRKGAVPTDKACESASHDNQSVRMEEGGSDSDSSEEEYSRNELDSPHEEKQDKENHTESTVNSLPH
# Chain of UniProt Q7Z6J8 (Q7Z6J8 whole entry, looked up): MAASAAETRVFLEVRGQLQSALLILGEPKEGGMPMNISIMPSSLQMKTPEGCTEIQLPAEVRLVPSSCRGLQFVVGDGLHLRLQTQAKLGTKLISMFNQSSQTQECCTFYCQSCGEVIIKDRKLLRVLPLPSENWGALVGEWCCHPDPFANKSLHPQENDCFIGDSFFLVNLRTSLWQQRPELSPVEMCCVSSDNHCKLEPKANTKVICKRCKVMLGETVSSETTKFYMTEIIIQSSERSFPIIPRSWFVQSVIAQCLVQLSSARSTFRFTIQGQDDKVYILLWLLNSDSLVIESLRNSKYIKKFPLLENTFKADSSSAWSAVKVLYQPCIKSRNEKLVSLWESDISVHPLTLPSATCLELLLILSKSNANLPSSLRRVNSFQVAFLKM
# Chain of UniProt O14787 (O14787 whole entry, looked up): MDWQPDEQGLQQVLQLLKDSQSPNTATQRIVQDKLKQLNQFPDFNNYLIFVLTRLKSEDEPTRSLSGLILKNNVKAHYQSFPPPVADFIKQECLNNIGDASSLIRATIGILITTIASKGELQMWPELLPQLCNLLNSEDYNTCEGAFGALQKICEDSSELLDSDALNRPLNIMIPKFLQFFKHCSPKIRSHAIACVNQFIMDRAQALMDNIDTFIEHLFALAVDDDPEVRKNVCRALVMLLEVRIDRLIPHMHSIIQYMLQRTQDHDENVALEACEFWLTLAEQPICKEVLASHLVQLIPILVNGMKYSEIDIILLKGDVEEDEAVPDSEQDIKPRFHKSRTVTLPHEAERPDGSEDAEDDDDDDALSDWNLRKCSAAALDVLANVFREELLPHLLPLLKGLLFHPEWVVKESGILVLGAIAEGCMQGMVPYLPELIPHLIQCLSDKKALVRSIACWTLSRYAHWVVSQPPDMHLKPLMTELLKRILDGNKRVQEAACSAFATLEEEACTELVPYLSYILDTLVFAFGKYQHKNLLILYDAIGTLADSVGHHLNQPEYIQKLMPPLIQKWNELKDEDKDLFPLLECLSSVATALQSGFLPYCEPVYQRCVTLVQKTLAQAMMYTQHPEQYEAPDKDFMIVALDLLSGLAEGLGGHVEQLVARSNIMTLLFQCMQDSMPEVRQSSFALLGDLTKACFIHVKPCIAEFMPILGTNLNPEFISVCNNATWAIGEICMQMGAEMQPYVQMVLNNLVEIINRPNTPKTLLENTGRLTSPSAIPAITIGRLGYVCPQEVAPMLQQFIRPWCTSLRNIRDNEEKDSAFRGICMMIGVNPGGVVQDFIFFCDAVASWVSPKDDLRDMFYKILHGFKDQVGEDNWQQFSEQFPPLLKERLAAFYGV
# Chain of UniProt Q9H6R7 (Q9H6R7 whole entry, looked up): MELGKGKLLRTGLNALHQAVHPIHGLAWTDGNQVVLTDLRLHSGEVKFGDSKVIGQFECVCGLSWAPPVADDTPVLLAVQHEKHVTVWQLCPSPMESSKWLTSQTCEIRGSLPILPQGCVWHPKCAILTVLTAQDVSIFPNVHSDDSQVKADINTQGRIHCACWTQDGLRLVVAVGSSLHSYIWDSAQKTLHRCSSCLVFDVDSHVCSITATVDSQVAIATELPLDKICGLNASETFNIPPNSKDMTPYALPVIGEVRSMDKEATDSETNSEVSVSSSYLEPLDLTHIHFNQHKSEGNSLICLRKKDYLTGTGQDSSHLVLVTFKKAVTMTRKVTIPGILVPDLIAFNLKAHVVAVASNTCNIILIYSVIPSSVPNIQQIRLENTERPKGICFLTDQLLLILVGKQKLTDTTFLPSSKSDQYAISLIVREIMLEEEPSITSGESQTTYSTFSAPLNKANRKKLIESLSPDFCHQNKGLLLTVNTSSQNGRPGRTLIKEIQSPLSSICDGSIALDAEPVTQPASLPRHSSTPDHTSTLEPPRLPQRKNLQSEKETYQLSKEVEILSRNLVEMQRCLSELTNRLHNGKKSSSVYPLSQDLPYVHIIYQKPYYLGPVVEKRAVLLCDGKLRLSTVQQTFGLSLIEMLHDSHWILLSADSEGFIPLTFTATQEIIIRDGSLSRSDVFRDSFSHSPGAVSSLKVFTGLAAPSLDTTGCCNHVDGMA
# Chain of UniProt P68366 (P68366 whole entry, looked up): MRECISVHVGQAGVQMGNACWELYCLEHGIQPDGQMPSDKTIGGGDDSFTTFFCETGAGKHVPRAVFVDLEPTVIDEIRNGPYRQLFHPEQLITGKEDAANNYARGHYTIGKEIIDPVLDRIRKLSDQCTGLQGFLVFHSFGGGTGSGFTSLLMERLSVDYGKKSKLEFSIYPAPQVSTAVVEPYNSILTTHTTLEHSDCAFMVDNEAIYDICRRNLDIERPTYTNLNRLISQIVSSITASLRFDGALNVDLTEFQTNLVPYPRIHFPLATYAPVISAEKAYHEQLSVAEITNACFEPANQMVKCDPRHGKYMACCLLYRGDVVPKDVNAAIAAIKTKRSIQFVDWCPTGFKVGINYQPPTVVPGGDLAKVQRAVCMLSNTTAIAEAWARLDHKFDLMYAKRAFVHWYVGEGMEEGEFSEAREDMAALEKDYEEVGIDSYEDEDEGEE
# Chain of UniProt Q01081 (Q01081 whole entry, looked up): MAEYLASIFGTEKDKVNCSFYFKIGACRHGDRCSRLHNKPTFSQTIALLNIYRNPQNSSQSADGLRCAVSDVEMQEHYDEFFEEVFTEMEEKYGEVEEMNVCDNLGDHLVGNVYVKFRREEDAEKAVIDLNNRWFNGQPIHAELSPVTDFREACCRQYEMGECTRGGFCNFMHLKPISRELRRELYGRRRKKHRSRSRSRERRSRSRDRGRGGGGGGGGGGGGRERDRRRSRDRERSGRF
# Chain of UniProt Q8N4H5 (Q8N4H5 whole entry, looked up): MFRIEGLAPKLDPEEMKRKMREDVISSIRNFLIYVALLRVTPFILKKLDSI
row,Target,log2 fold change
1,TRAPPC2L (UniProt Q9UL33),0.005
2,UGDH (UniProt O60701),-0.062
3,WDR7 (UniProt Q9Y4E6),-0.227
4,TOMM5 isoform 2 (UniProt Q8N4H5),-0.053
5,USP7 (UniProt Q93009),-0.039
6,TYW1 (UniProt Q9NV66),-0.022
7,UBR2 (UniProt Q8IWV8),-0.007
8,TMEM161A (UniProt Q9NX61),0.043
9,XPNPEP1 isoform 3 (UniProt Q9NQW7),-0.04
10,XRCC6 (UniProt P12956),-0.064
11,TNPO2 (UniProt O14787),0.015
12,TRMT10C (UniProt Q7L0Y3),-0.055
13,UHRF1BP1L (UniProt A0JNW5),-0.004
14,TUBA4A (UniProt P68366),0.004
15,USP3 (UniProt Q9Y6I4),0.039
16,WBP4 (UniProt O75554),0.28 (active)
17,VTA1 (UniProt Q9NP79),-0.029
18,UBE3D (UniProt Q7Z6J8),-0.019

row,Target,log2 fold change
1,VPS16 (UniProt Q9H269),0.041
2,TXNRD1 (UniProt Q16881),-0.082
3,TMEM177 (UniProt Q53S58),-0.014
4,WDCP (UniProt Q9H6R7),0.062
5,TMEM223 (UniProt A0PJW6),-0.087
6,VRK1 (UniProt Q99986),-0.056
7,UBE2S (UniProt Q16763),-0.04
8,XRCC5 (UniProt P13010),-0.024
9,TMEM9 (UniProt Q9P0T7),-0.008
10,TRMT10A (UniProt Q8TBZ6),0.015
11,TNPO1 (UniProt Q92973),0.003
12,WARS2 (UniProt Q9UGM6),-0.082
13,VPS53 isoform 4 (UniProt Q5VIR6),-0.036
14,TSG101 (UniProt Q99816),-0.02
15,U2AF1 isoform 2 (UniProt Q01081),-0.174
16,UPF3B (UniProt Q9BZI7),0.092
17,VPS50 (UniProt Q96JG6),0.003
18,TTC38 (UniProt Q5R3I4),0.038
